Drawing on ChEMBL document CHEMBL3988442, “University of Dundee, Small-Polar-MMV Screening Library” (2021), this text covers Percent Effect for 20 compounds.

Molecules are shown by their SMILES.

This assay deals with T1, Aspartate--tRNA(Asp/Asn) ligase (Mycobacterium tuberculosis (strain ATCC 25618 / H37Rv)) (UniProt P9WFW3).
T1 sequence (whole entry): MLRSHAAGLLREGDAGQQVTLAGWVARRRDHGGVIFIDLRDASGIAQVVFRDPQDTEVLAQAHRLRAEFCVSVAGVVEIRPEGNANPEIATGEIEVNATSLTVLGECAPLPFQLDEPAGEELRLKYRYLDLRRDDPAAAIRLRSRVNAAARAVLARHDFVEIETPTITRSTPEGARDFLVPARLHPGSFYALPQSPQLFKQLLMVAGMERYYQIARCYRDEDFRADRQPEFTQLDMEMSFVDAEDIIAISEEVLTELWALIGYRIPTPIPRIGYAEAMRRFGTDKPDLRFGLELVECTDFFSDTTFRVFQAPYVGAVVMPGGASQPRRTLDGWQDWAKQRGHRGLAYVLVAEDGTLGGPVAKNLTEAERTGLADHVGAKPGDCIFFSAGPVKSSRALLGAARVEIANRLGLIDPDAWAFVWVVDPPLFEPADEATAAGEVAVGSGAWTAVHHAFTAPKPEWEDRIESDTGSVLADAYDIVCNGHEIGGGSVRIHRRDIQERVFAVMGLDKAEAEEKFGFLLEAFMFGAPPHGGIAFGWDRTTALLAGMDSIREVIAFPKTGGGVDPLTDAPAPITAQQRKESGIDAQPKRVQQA
The assay can be described thus: Assay for Asp RNA synthetase-1 from Mycobacterium tuberculosis. Format: functional. More on the design: scale not given: in the data most compounds retested in dose-response had high values. Conditions: 30 µM.
On to `COc1cccc(-c2noc(C3CCN(Cc4cccs4)C3)n2)c1` (stereo not given), for which the Percent Effect is -0.868%. With `CCC1CCCCN1C(=O)c1ccc2[nH]nnc2c1` (stereo not given) the figure was 6.94%; with `Cc1ccc(S(=O)(=O)N2CCc3nc(C4CCNCC4)ncc3C2)cc1`, -1.21%; with `Cn1ncc2c1CN(Cc1cccnc1)CC2COCC1CC1` (stereo not given), 2.03%. With `COC[C@H]1CCC[C@]12CN(C(=O)NCc1ccccc1)CCO2` the figure was -3.75%. Turning to `Cc1nn(-c2ccccc2)cc1C(=O)N1CCCN2CCCC2C1` (stereo not given), the Percent Effect was -6.57%.

For `CC(=O)N1CCCC1c1cccc(Cc2ccc(F)cc2)n1` (stereo not given), the Percent Effect was -5.96%. With `CN(C)CCN1CCCC12CCN(C(=O)c1cccn1C)CC2` the figure was -5.96%; with `COCCn1ccc(NC(=O)Nc2cccnc2)n1`, -2.04%. With `CCc1nccn1C1CCCN(C(=O)c2csc(NC(C)=O)n2)C1` (stereo not given) the figure was -1.64%; with `N#Cc1ccnc(N2CCN(C(=O)NC3CCS(=O)(=O)C3)CC2)c1` (stereo not given), -2.74%; with `Cc1ccc(NC(=O)C2CSCN2C(=O)c2cnn(C)c2)c(C)c1` (stereo not given), 0.456%.

Turning to `CC(C)Oc1ncnc2c1CCN(Cc1cccs1)CC2`, the Percent Effect came to 1.14%. For `Cc1oc(-c2ccco2)nc1CC(=O)N1CCC(C(O)C(F)(F)F)CC1` (stereo not given), the Percent Effect was -5.79%.

In the case of `Cc1nc(N2CC[C@@H](NC(=O)c3cnccn3)[C@H](O)C2)c2ccsc2n1`, the Percent Effect is -1.04%. With `O=C(NCc1nnc2n1CCCC2)N1CCc2ccccc2C1` the figure was 1.56%; with `c1cnnc(N2CCCC(NCc3ccc(-n4cccn4)cc3)C2)c1` (stereo not given), -2.36%. Then `CCC1c2cccn2CCN1C(=O)c1ccc2nonc2c1` (stereo not given), with 4.26%; and `COCC(=O)N1CCC2(CCN(Cc3ccccn3)CC2)CC1`, with 6.21%. With `CCc1[nH]ncc1C(=O)N1CCCN(Cc2cnn(C(C)C)c2)CC1` the figure was 6.41%.
